High-throughput results (PubChem)
SW480 rerep – induces DNA re-replication in SW480 colon adenocarcinoma cells; SW480 DNA re-replication, Hoechst DNA content imaging, 48 h; Potency, µM (highest dose often 46.1 µM), for inactives: at the top dose re-replication activation, usual class: activators; 340,000 compounds, 1.8% hits; AID 624297; also: % of control where 0% means no effect; nearly all actives have a fitted effect of over 55% in size
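Per well, 250 cells were exposed to pinned compound for 48 hr. Nuclear DNA was visualised with Hoechst (40 min, 37 C) and total object intensity recorded by fluorescence scanning.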
MCF10A rerep – DNA re-replication induction in MCF 10a cells; MCF 10A DNA re-replication, Hoechst nuclear intensity, 48 h; Potency, µM (highest dose often 46.1 µM), without a hit: at the top dose activity, positive = re-replication, most hits filed as activators; 350,000 compounds, 2.9% hits; also: % of control where 0% means no effect; nearly all actives have a fitted effect of over 50% in size
ELG1 DNA repair – blocks ELG1-dependent DNA repair in HEK293T cells; Potency, µM (top dose mostly 46.1 µM), without a hit: top-dose activity change, negative = inhibition, most hits filed as inhibitors; HEK293T ELG1-luciferase reporter, luminescence, 16 h; DNA damage induced by 5-fluorouridine; 330,000 compounds, 2.3% hits; AID 504467; also: % is scaled to controls: 0 for no effect and ±100 for the full control effect; nearly all actives have a fitted effect of over 55% in size
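HEK293T cells expressing luciferase-tagged ELG1 (2,000/well) received 5-Fluorouridine plus compound or DMSO for 16 hr at 37 °C. Luciferase was read by ONE-Glo luminescence after 30 min at room temperature.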
KB-V1 MDR tox – KB-V1 MDR subline cytotoxicity. 400,000 compounds, 3.4% hits. AID 1347076. KB-V1 MDR cells viability, CellTiter-Glo, 72 h. Potency, µM (doses to about 46.1 µM), usual class: cytotoxic; also: % is scaled to controls: 0 for no effect and ±100 for the full control effect; nearly all actives have a fitted effect of over 60% in size
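Potencies derive from concentration-effect curves fitted to normalized luminescence (CellTiter-Glo) of KB-V1 cells treated for 72 h at 37 degrees C in phenol-red-free DMEM containing 10% FBS.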
KB-3-1 cytotox – KB-3-1 parental cell cytotoxicity | KB-3-1 viability, CellTiter-Glo ATP luminescence, 72 h | Potency, µM (top dose mostly 46.1 µM), most hits filed as cytotoxic | 400,000 compounds, 1.4% hits | AID 1347075; also: % is scaled to controls: 0 for no effect and ±100 for the full control effect; nearly all actives have a fitted effect of over 60% in size
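Using CellTiter-Glo luminescence, growth of non-resistant KB-3-1 adenocarcinoma cells is assessed 72 h after pin-tool compound addition at 37 °C. Normalized responses across the concentration series yield fitted curves.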
An asterisk follows results filed as active. Compounds with a hit are over-represented: about 8.1% of the library has one in this group of screens. Calls follow the shape of the dose curve; as a rule, active = well fitted curve in the direction sought with a large enough effect; inconclusive = small, poorly fitted or top-dose-only effect, or another doubt; inactive = no such curve, though single readings can be large; an effect the other way counts as inactive or inconclusive. Potency is read from the fitted curve at half-maximal effect.

What do the screens show for `COc1cccc(C(=O)Oc2c(CN3CCOCC3)cc(Cl)c3cccnc23)c1`?
SW480 rerep: 26%; MCF10A rerep: 14%; ELG1 DNA repair: 18µM*; KB-V1 MDR tox: 7.3µM*; KB-3-1 cytotox: inconclusive

How did COc1ccccc1Cn1c(=O)oc2ccccc21 do in these assays?
KB-V1 MDR tox: inactive; KB-3-1 cytotox: inactive

Results for Cc1ccc2oc(/N=C(\N)NC(=O)C(C)(C)C)nc2c1 ?
SW480 rerep: inconclusive; MCF10A rerep: -30%; ELG1 DNA repair: inconclusive; KB-V1 MDR tox: inactive; KB-3-1 cytotox: inactive

Results for O=C1C2C(c3ccccc3)(C(=O)N1c1ccc(Cl)cc1)C2(c1ccccc1)c1ccccc1 (stereo not given) ?
SW480 rerep: 3%; MCF10A rerep: 14%; ELG1 DNA repair: 6.5µM*; KB-V1 MDR tox: inconclusive; KB-3-1 cytotox: inactive

Results for COc1ccc(-n2c(-c3ccccc3)c[n+]3c2CCC3)cc1 ?
SW480 rerep: 2%; MCF10A rerep: 0%; ELG1 DNA repair: inconclusive; KB-V1 MDR tox: inactive; KB-3-1 cytotox: 4.1µM*

Results for COC(=O)[C@]1(Cc2ccccc2)N[C@H](CN(C)C(C)=O)[C@@H]2C(=O)N(C)C(=O)[C@@H]21 ?
SW480 rerep: inconclusive; MCF10A rerep: -4%; ELG1 DNA repair: inconclusive; KB-V1 MDR tox: inactive; KB-3-1 cytotox: inactive

How did O=C(NCCO)c1ccc(-c2nnc(Nc3ccc(OC(F)(F)Cl)cc3)c3ccccc23)cc1 do in these assays?
KB-V1 MDR tox: inactive; KB-3-1 cytotox: inactive

What do the screens show for `COC(=O)CN1C(=O)C(O)(CC(=O)c2ccc(Br)cc2)c2ccccc21` (stereo not given)?
SW480 rerep: 0%; MCF10A rerep: 9%; ELG1 DNA repair: -5%; KB-V1 MDR tox: inactive; KB-3-1 cytotox: inactive

Results for COc1ccc(-c2cc(-c3ccc(C)cc3)n[nH]2)c(O)c1 ?
SW480 rerep: inconclusive; MCF10A rerep: 26%; ELG1 DNA repair: inconclusive; KB-V1 MDR tox: inactive; KB-3-1 cytotox: inactive

How did COc1ccc(/C=C(\NC(=O)c2ccccc2)C(=O)NCc2ccco2)cc1 do in these assays?
SW480 rerep: -4%; MCF10A rerep: 16%; ELG1 DNA repair: inconclusive; KB-V1 MDR tox: inactive; KB-3-1 cytotox: inactive

What do the screens show for `COCCNC(=S)N1CCc2cc(OC)c(OC)cc2C1COc1ccc(C(C)C)cc1` (stereo not given)?
SW480 rerep: inconclusive; MCF10A rerep: 5%; ELG1 DNA repair: 9.2µM*; KB-V1 MDR tox: inactive; KB-3-1 cytotox: inactive

Results for Cc1nnc(SCc2ccccc2)n1CC1CCCO1 (stereo not given) ?
SW480 rerep: -26%; MCF10A rerep: inconclusive; ELG1 DNA repair: 9%; KB-V1 MDR tox: inactive; KB-3-1 cytotox: inconclusive

What do the screens show for `COc1cc(Br)c(/C=C/c2ccc3cccc(O)c3n2)cc1OC`?
SW480 rerep: -15%; MCF10A rerep: 0%; ELG1 DNA repair: inconclusive; KB-V1 MDR tox: inactive; KB-3-1 cytotox: inactive

What do the screens show for `Cc1cc(C)c2sc(NNC(=O)c3ccc(S(=O)(=O)N4CCc5ccccc5C4)cc3)nc2c1`?
SW480 rerep: 5.2µM*; MCF10A rerep: inconclusive; ELG1 DNA repair: 1%; KB-V1 MDR tox: inactive; KB-3-1 cytotox: inconclusive

Results for Cc1cc(N/N=C/c2ccccc2)nc(NCc2ccccc2)n1 ?
SW480 rerep: inconclusive; MCF10A rerep: inconclusive; ELG1 DNA repair: inconclusive; KB-V1 MDR tox: 13µM*; KB-3-1 cytotox: inactive

Results for O=C(Nc1cc(-c2nc3ncccc3o2)ccc1Cl)c1ccc([N+](=O)[O-])o1 ?
SW480 rerep: 1.3µM*; MCF10A rerep: 1.3µM*; ELG1 DNA repair: -8%; KB-V1 MDR tox: inconclusive; KB-3-1 cytotox: 3.7µM*

How did COc1ccc(N2CCn3c2nc2c3c(=O)n(CCCc3ccccc3)c(=O)n2C)c(OC)c1 do in these assays?
SW480 rerep: 0%; MCF10A rerep: 10%; ELG1 DNA repair: 21µM*; KB-V1 MDR tox: 9.2µM*; KB-3-1 cytotox: inconclusive

How did Cc1c(C(=O)OC2CCCCC2)[nH]c2c1C(=O)CC(c1ccccc1)C2 (stereo not given) do in these assays?
KB-V1 MDR tox: inconclusive; KB-3-1 cytotox: inactive

Results for CCOc1nc(Nc2ccc(OC)c(Cl)c2)nc(N2CCN(c3ccc(OC)cc3)CC2)n1 ?
SW480 rerep: 8%; MCF10A rerep: 3%; ELG1 DNA repair: 18µM*; KB-V1 MDR tox: inconclusive; KB-3-1 cytotox: inactive

How did CCC(C(=O)NC1CCCC1)N(C(=O)Cn1nnc(-c2ccc(C)o2)n1)C(C)(C)C (stereo not given) do in these assays?
SW480 rerep: 7%; MCF10A rerep: -1%; ELG1 DNA repair: 2%; KB-V1 MDR tox: 1.2µM*; KB-3-1 cytotox: inactive

How did COCCNC(=S)N1CCc2cc(OC)c(OC)cc2C1COc1ccc(F)cc1 (stereo not given) do in these assays?
SW480 rerep: 15%; MCF10A rerep: 1%; ELG1 DNA repair: 16µM*; KB-V1 MDR tox: inactive; KB-3-1 cytotox: inactive

What do the screens show for `CC1(C(=O)NNC(=O)c2ccc(=O)oc2)CC1Br` (stereo not given)?
SW480 rerep: inconclusive; MCF10A rerep: inconclusive; ELG1 DNA repair: 11%; KB-V1 MDR tox: inactive; KB-3-1 cytotox: inactive

Results for COc1ccc(OC)c(NC(=O)CN(c2ccc(C(C)C)cc2)S(=O)(=O)c2c(C)noc2C)c1 ?
SW480 rerep: 2%; MCF10A rerep: 12%; ELG1 DNA repair: 8.2µM*; KB-V1 MDR tox: inactive; KB-3-1 cytotox: inconclusive

How did COC(=O)[C@]12CCCCC=C1N(CCc1ccc(OC)c(OC)c1)C(=O)[C@H](CC(=O)NCCCCc1ccccc1)C2 do in these assays?
KB-V1 MDR tox: inconclusive; KB-3-1 cytotox: inactive

What do the screens show for `CCOC(=O)N1CCN(S(=O)(=O)c2ccc(OC)c(Cl)c2)CC1`?
SW480 rerep: 0%; MCF10A rerep: -11%; ELG1 DNA repair: 1%; KB-V1 MDR tox: inactive; KB-3-1 cytotox: inactive

What do the screens show for `Cc1ccc(NC(=O)c2ccncc2)cc1S(=O)(=O)N(C)C`?
SW480 rerep: -4%; MCF10A rerep: 1%; ELG1 DNA repair: 15%; KB-V1 MDR tox: inactive; KB-3-1 cytotox: inactive

What do the screens show for `O=C(CCCCCNC(=O)c1ccccc1Br)N=Nc1c(O)[nH]c2ccccc12`?
SW480 rerep: -36%; MCF10A rerep: -3%; ELG1 DNA repair: 9.2µM*; KB-V1 MDR tox: inactive; KB-3-1 cytotox: inactive

Results for O=C(NCCCN1CCOCC1)c1ccc(-n2nc(C(F)(F)F)cc2-c2cccs2)cc1 ?
SW480 rerep: 0%; MCF10A rerep: inconclusive; ELG1 DNA repair: 15µM*; KB-V1 MDR tox: inconclusive; KB-3-1 cytotox: inconclusive

How did NS(=O)(=O)c1ccc(N/N=C/c2cn(-c3ccccc3)nc2-c2cccs2)c([N+](=O)[O-])c1 do in these assays?
SW480 rerep: 1%; MCF10A rerep: 6%; ELG1 DNA repair: -17%; KB-V1 MDR tox: inactive; KB-3-1 cytotox: inconclusive

Results for CCNc1ccc(Br)cc(C(=O)/C=C/c2ccccc2Cl)c1=O ?
SW480 rerep: inconclusive; MCF10A rerep: inconclusive; KB-V1 MDR tox: 23µM*; KB-3-1 cytotox: inconclusive
